From PubChem BioAssay AID652126 (The Scripps Research Institute Molecular Screening Center, 2013)
The campaign covered roughly 370,000 compounds. About 3,700 (1%) were called active. The sample holds actives, similar compounds and a random draw of the others, so the mix is not that of the screen.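 The calls were made as follows: active = activation above the mean over all tested compounds plus 3 SD (cut at about 0.9% in these data); inactive = the rest.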

tested on: Nuclear hormone receptor DAF-12 (Strongyloides stercoralis); experiment: S. stercoralis DAF-12 nuclear receptor activators, primary screen, cell-based, luminescence, HEK293, GRIP1 co-expression, lit1-tk-luc (AID 652126); conditions: HEK293 ssDAF-12/GRIP1 lit1-tk-luc reporter, at 6.8 µM, active compounds read high, % of 3 µM dafachronic acid response;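 also: 0% = DMSO-only wells and 100% = 3 µM delta7-dafachronic acid wells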

Row | Compound | activation
1 | COC(=O)C(NC(C)=O)(Nc1nc2c(s1)CCCC2)C(F)(F)F (stereo not drawn) | -0.86% (inactive)
2 | Cc1cc(Br)cn2c(Cc3ccccc3C(F)(F)F)c(C3CCCCC3)nc12 | -0.29% (inactive)
3 | CC(=O)OCCN1CCCC12CCC(c1ccccc1)CC2 (stereo not drawn) | -0.84% (inactive)
4 | Cc1ccccc1C(=O)Nc1ccccc1Sc1ccccc1 | -1.24% (inactive)
5 | O=C1CC[C@@]23CCCN2C(=O)CCC[C@H]3[C@H]1Cc1ccccc1 | -1.31% (inactive)
6 | COc1ccccc1-c1nnc(NC(=O)c2ccc3ncsc3c2)o1 | 0.27% (inactive)
7 | O=C(Nc1ccccc1)O/N=C1/CCCc2occc21 | -1.48% (inactive)
8 | COCCNc1nc(N)c([N+](=O)[O-])c(NCCO)n1 | -1.31% (inactive)
9 | C[C@@H]1CN([C@@H](C)CO)C(=O)c2cccc(NC(=O)Nc3cccc4ccccc34)c2O[C@H]1CN(C)S(=O)(=O)c1ccccc1F | -2.39% (inactive)
10 | C=CCN1[C@H](CC(C)C)COc2cccc(N3CCCC3)c2S1(=O)=O | -1.93% (inactive)
11 | COc1cccc(C(O)Cc2nc3ccccc3n2C)c1OC (stereo not drawn) | -1.62% (inactive)
12 | O=C(O)CC(Cc1ccccc1)C(=O)Nc1ccc([N+](=O)[O-])cc1 (stereo not drawn) | -1.24% (inactive)
13 | OCCC1CN(Cc2cnc(-c3ccccc3)s2)CCN1CCc1ccccc1 (stereo not drawn) | -1.41% (inactive)
14 | CCCc1nc2c3ccccc3ccn2c1Cc1ccccc1C(F)(F)F | 1.29% (active)
15 | COc1ccc(C=C(C#N)C#N)c(CSc2ccccn2)c1 | 2.1% (active)
16 | CCOC(=O)C1(Cc2ccccc2)CCN(Cc2cn(C(C)=O)c3ccccc23)CC1 | 0.62% (inactive)
17 | C=CCN1C(=O)[C@@H](CC(=O)N2CCN(C(=O)OCC)CC2)[C@]2(C(=O)OCC)CCCCC/C=C/12 | -1.02% (inactive)
18 | CC(=O)c1cc(C#N)c(SCC(=O)Nc2nccs2)nc1C | -0.91% (inactive)
19 | COc1ccccc1C(=O)NC1CCCCN(C(C)C)C1=O (stereo not drawn) | -0.64% (inactive)
20 | COC(=O)[C@]12C[C@H](CC(=O)NCCCN3CCCC3=O)C(=O)N(CCc3ccc(OC)c(OC)c3)C1=C[C@H](COCc1ccccc1)O[C@@H]2C | -0.18% (inactive)
21 | COc1ccc(CSc2nnc(SCC(=O)Nc3ccccc3C(F)(F)F)s2)cc1 | -1.22% (inactive)
22 | COC(=O)[C@]12C[C@H](CC(=O)N3CCN(C(=O)C4CC4)CC3)C(=O)N(CCC3=CCCCC3)C1=C[C@H](C(C)C)O[C@@H]2C1CC1 | -1.07% (inactive)

Row | Compound | activation
23 | OCCC1CN(Cc2ccc(Oc3ncccn3)cc2)CCN1CCc1ccccc1 (stereo not drawn) | -0.5% (inactive)
24 | C=CCN(C)CC#Cc1ccccc1 | -0.95% (inactive)
25 | CCOC(=O)N1CCN(C(=O)C[C@H]2C[C@@]3(C(=O)OC)C(=C[C@H](C(C)(C)C)O[C@@H]3C)N(Cc3ccc(Cl)cc3Cl)C2=O)CC1 | -1.86% (inactive)
26 | COc1ccccc1S(=O)(=O)NCc1ccc(C(=O)N(C)Cc2ccc(F)cc2)cc1 | -1.02% (inactive)
27 | Cc1cccc(C2c3[nH]c4ccccc4c3CCN2C(=O)c2cc(-c3cccn3C)n[nH]2)n1 (stereo not drawn) | -0.27% (inactive)
28 | COc1ccc([C@H]2OC(=O)C[C@H]2C(=O)N2CCN(c3ccccc3F)CC2)cc1OC | -0.67% (inactive)
29 | CN1C(=O)/C(=N/OC(=O)c2ccccc2Br)c2ccccc21 | -1% (inactive)
30 | Nn1c(SCC(=O)Nc2nccs2)nncc1=O | -2.06% (inactive)
31 | Cc1ccc2nc(-c3ccccc3)c(CC3CCCCC3)n2c1 | 1.3% (active)
32 | C[C@@H]1ON(C)[C@H]2C[C@H]3c4[nH]c5cccc(-c6ccc7c(c6)OCO7)c5c4CCN3C[C@@H]12 | -0.56% (inactive)
33 | Cc1ccc(NC(=O)c2cnc(SCC(=O)NCC3CCCO3)n(C)c2=O)cc1 (stereo not drawn) | 1.27% (active)
34 | Cn1c(=O)[nH]c(=O)c2c1nc(CN1CCN(c3ccccc3F)CC1)n2CCc1ccccc1 | -1.22% (inactive)
35 | CCN(CC)CC(=O)Nc1sc2c(c1C(=O)c1ccccc1C)CCC2 | -1.11% (inactive)
36 | Cc1cc(N)n2nc(-c3ccc(C(C)(C)C)cc3)cc2n1 | 2.97% (active)
37 | O=C(CCCCCN1C(=O)C2C3C=CC(C3)C2C1=O)Nc1ccccn1 (stereo not drawn) | -1.93% (inactive)
38 | CS(=O)(=O)N(CC(=O)N/N=C/c1ccccn1)c1ccc(Oc2ccccc2)cc1 | -0.77% (inactive)
39 | COCc1ccc(C(=O)N2CCc3c([nH]c4ccccc34)C2c2ccccn2)s1 (stereo not drawn) | -2.05% (inactive)
40 | COC[C@@H]1CCCN1c1ccc2c(c1)O[C@H](C)CCN(C1CC1)S2(=O)=O | -1.91% (inactive)
41 | Cc1nnsc1C(=O)Nc1cccc(Cl)c1C | -1.69% (inactive)
42 | CCOc1ccc(NC(=O)c2ccc(NC(=O)COC(=O)c3ccc(NC(=O)CC#N)cc3)cc2)cc1 | 0.93% (active)
43 | Fc1ccc(-c2nnc(CSc3nnc(-c4ccc5c(c4)OCO5)o3)o2)cc1 | -1.18% (inactive)
44 | COc1ccc2c(c1)CN1CN(CCc3ccccc3)S(=O)(=O)CC21 (stereo not drawn) | -0.04% (inactive)

Row | Compound | activation
45 | O=C(CSc1nnc(-c2ccccn2)n1-c1ccccc1)Nc1ccc2cn[nH]c2c1 | -0.07% (inactive)
46 | Cc1cc(NS(=O)(=O)c2ccc(NC(=O)CSc3nnc(-c4ccc(C(C)(C)C)cc4)n3Cc3ccco3)cc2)nc(C)n1 | -1.29% (inactive)
47 | CCOC(=O)c1cccc(NC(=O)CN(C)S(=O)(=O)c2ccc(-c3cocn3)s2)c1 | 0.72% (inactive)
48 | O=C(CSc1nnc(-c2c[nH]c3ccccc23)o1)c1ccccc1 | -0.81% (inactive)
49 | CN1[C@H](Cc2ccccc2)COc2cccc(N3CCSCC3)c2S1(=O)=O | -0.12% (inactive)
50 | NC(=O)Nc1ccccc1C(=O)NCCc1ccccc1 | 1.06% (active)
51 | CC(=O)N1CCc2cc(S(=O)(=O)NCCC(=O)N3CCCC3)ccc21 | -0.66% (inactive)
52 | COC(=O)C[C@@H]1CC[C@@H]2[C@H](COc3ccc(NC(=O)c4cccc(F)c4)cc3C(=O)N2C)O1 | -1.32% (inactive)
53 | C=CCN1C(=O)[C@@H](CC(=O)NCCCOCCCC)[C@]2(C(=O)OCC)CCCCC/C=C/12 | -0.98% (inactive)
54 | O=C(c1cc(C2CCCCN2S(=O)(=O)c2ccccc2)on1)N1CCOCC1 (stereo not drawn) | -1.54% (inactive)
55 | Cc1cccc(C(=O)Nc2c(-c3ccc(F)cc3)nc3ncccn23)c1 | -1.19% (inactive)
56 | COc1ccc(C(=O)CSc2nnc(-c3cnccn3)n2-c2ccc(C)cc2)cc1 | -1.18% (inactive)
57 | CC1CCN(C(=O)CCNC(=O)c2ccccc2)CC1 | -0.14% (inactive)
58 | Cc1cccc2c1N(CCOc1ccccc1)C(=O)C2=O | -1.52% (inactive)
59 | Cc1cccc(-n2cnc(C(=O)NNC(=S)Nc3ccccc3)c2)n1 | -1.77% (inactive)
60 | Cc1cc(C)nc(NS(=O)(=O)c2ccc(N/C=C\C(=O)c3cccs3)cc2)n1 | 1.14% (active)
61 | Cc1cc(=O)[nH]c(SCC(=O)Nc2ccc(Cl)cc2C)n1 | -1.2% (inactive)
62 | O=C(Nc1ccc(Cl)cc1)C1c2cccc[n+]2CC(=O)N1Cc1ccc2c(c1)OCO2 (stereo not drawn) | 2.86% (active)
63 | O=C(NCCC1=CCCCC1)C1CCN(S(=O)(=O)c2ccc(Cl)s2)CC1 | -0.79% (inactive)
64 | O=S1(=O)c2ccc(Br)cc2OC[C@@H](Cc2ccccc2)N1Cc1cn(Cc2ccco2)nn1 | -1.35% (inactive)
65 | C=C(C)C#CC(Cc1ccccc1)NCC1CC1 (stereo not drawn) | -1.12% (inactive)
66 | O=c1c2cc([N+](=O)[O-])ccc2nc2n1CCC2 | -0.82% (inactive)

Row | Compound | activation
67 | COC(=O)c1cc(S(=O)(=O)N2CCN(C(=O)C3CCCO3)CC2)cn1C (stereo not drawn) | -1.3% (inactive)
68 | O=C(Nc1ccccc1F)c1ccc2c(c1)OCO2 | 1.22% (active)
69 | O=C(O)c1cccc(N=NN2CCCCCC2)c1 | 1.23% (active)
70 | COc1ccnc(C(=O)N2CCC(Oc3cccnc3)CC2)c1 | -1.55% (inactive)
71 | CC(NC(=O)c1ccccc1SCC(=O)N1CCCC1)c1ccccc1 (stereo not drawn) | -0.47% (inactive)
72 | c1ccc(C2c3[nH]c4ccccc4c3CCN2Cc2cccn2-c2cccnc2)nc1 (stereo not drawn) | -1.17% (inactive)
73 | COc1ccc2c(C(=O)c3ccc(C)cc3)n(CCC(N)=O)[n+]([O-])c2c1 | 0.92% (active)
74 | Cc1cc(C(=O)NN=C/C=C/c2ccco2)n[nH]1 | -0.85% (inactive)
75 | COc1ccc(C2=Nc3cc(C)ccc3OC2)cc1 | 1.43% (active)
76 | O=c1onc(-c2cccs2)n1Cc1ccccc1 | -1.05% (inactive)
77 | Fc1ccc2cnc(-c3ccccc3)cc2c1 | 0.89% (inactive)
78 | O=C(c1cc(-c2ccc(O)cc2)on1)N1CCOCC1 | 1.22% (active)
79 | FC(F)(F)c1cccc(Cn2ccc3ccc(-c4ccc5ccn(Cc6ccccc6)c5c4)cc32)c1 | -1.17% (inactive)
80 | O=C(COc1ccccc1Cl)Nc1ccc(C(=O)c2ccc(C(=O)O)cc2)cc1 | -1.01% (inactive)
81 | CCOC(=O)c1c(NC(=S)SC)sc(C(=O)N2CCc3ccccc3C2)c1C | -0.64% (inactive)
82 | c1ccc(-c2cc(-c3ccccc3)[nH]n2)cc1 | 2.27% (active)
83 | CNC(=O)COc1ccc(S(=O)(=O)Nc2ccccc2)cc1 | -0.41% (inactive)
84 | Cc1ccccc1CN1CCCCC(NC(=O)Nc2ccccc2F)C1=O (stereo not drawn) | -1.37% (inactive)
85 | CCOC(=O)N1CCC(N2Cc3cccc(C(=O)Nc4ccc(S(=O)(=O)N(CC)CC)cc4)c3C2=O)CC1 | -1.26% (inactive)
86 | COc1ccc(-n2c(SCC(=O)Nc3ccc(C)c(Cl)c3)nc3ccccc3c2=O)cc1 | -2.01% (inactive)
87 | Fc1ccc2nc(COCc3nc4ccc(F)cc4[nH]3)[nH]c2c1 | -1.23% (inactive)
88 | Cc1cnc(NC(=O)c2ccc(Cl)nc2)s1 | 1.34% (active)
